Cruzain noTriton = cruzain (T. cruzi) inhibition without detergent. 200,000 tested, 2.3% active. Potency, µM, inactives show max response, negative = inhibition, actives largely listed as inhibitors. purified cruzain, Z-FR-AMC fluorescence, no detergent. AID 1476;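 further: plate controls were enzyme without inhibitor for no effect and buffer without enzyme for full effect; nearly all actives have a fitted effect of over 40% in size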
Target sequence (P25779 123-467 limits assumed): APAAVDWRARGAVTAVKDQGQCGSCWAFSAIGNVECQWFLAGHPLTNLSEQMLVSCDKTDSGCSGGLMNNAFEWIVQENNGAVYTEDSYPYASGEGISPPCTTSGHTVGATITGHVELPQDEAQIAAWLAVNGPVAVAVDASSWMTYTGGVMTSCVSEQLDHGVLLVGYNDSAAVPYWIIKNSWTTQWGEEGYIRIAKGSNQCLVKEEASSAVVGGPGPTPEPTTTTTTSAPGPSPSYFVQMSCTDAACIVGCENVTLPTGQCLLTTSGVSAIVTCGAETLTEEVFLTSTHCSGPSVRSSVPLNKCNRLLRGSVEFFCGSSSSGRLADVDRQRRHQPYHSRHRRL
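Detergent-free condition (0.00005% Triton X-100) in acetate buffer pH 5.5 with DTT. 1.5 nM enzyme and compound were pre-mixed 15 min, then 2 uM Z-FR-AMC substrate added; reaction progress from fluorescence change between first and third reads (60 s).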
Cruzain Triton = blocks cruzain activity in presence of Triton detergent | purified cruzain, Z-FR-AMC fluorescence, 0.01% Triton | Potency, µM, for the others: max response, negative = inhibition, usual class: inhibitors | 200,000 tested, 0.43% active | AID 1478;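 further: plate controls were neutral wells for no effect and buffer without enzyme for full effect; nearly all actives have a fitted effect of over 40% in size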
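Compounds were screened in titration against cruzain (1.5 nM) with 0.01% Triton X-100 to counter colloidal aggregation. Activity was the AMC fluorescence increase over 60 s after adding 2 uM Z-FR-AMC at pH 5.5.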
Active calls of the source: *; ? = inconclusive; ! = not confirmed by another sample. An excerpt weighted towards active compounds, which were near 2.5% of everything screened. The call rests on the fitted dose curve; in most records, active means well fitted curve in the direction sought with a large enough effect; inconclusive means small, poorly fitted or top-dose-only effect, or another doubt; inactive means no such curve, though single readings can be large; an effect the other way counts as inactive or inconclusive. Potency means the concentration at half of the fitted maximal effect.

SMILES | Cruzain noTriton | Cruzain Triton
CCOc1ccc(NC(=O)c2oc3ccccc3c2NC(=O)C(C)Oc2ccccc2)cc1 (configuration not stated) | 32µM* | -5%
COC(=O)c1cc(=O)n(Cc2ccc3c(c2)OCO3)c(=Nc2ccc(F)c(Cl)c2)s1 | 20µM* | -2%
Cc1ccc(NC(=O)C(Cc2ccccc2)NS(=O)(=O)c2ccc3c(c2)c(=O)n(C)c(=O)n3C)c(C)c1 (configuration not stated) | -2% | -1%
CN1CCN(c2ncc3ncc(=O)n(CCc4ccccc4)c3n2)CC1 | -22% | -8%
CC1(C)CC(=O)c2c(oc3cc4c(cc23)OCO4)C1 | -3% | -8%
Cc1c2cnn(-c3ccccc3)c(=O)c2c(C)n1CCCC(=O)Nc1cc(F)ccc1F | 13% | -4%
Cc1cc(C)cc(NC(=O)CCn2cnc3ccccc3c2=O)c1 | -11% | -1%
Cc1ccc(C)c(NC(=O)c2cc3c([nH]c4ccccc43)c(C)n2)c1 | 7.9µM* | 8%
CC(C)(C)c1ccc(C(=O)NC(Cc2c[nH]c3ccccc23)C(=O)OCC(=O)c2ccccc2)cc1 (configuration not stated) | ? | -9%
COc1cccc2c1Oc1ncccc1N(c1ccc(C(=O)NCc3ccccc3Cl)s1)C2 | 25µM* | -25%
N#Cc1c(Sc2ncc(C(F)(F)F)cc2Cl)nsc1C/C=N\OCc1ccccc1Br | 7.9µM* | -15%
c1csc(Cc2nn3c(-c4n[nH]c5c4CCC5)nnc3s2)c1 | ? | -4%
O=C(Nc1ccc(N=Nc2ccccc2)cc1)c1ccc(Cl)cc1Cl | 13µM* | 7%
NC(=O)CSc1ncc2c(n1)-c1ccccc1N(Cc1ccc(F)cc1)S2(=O)=O | 2% | 1%
Cc1cccc(Nc2c(-c3cccs3)nc3nc(C)cc(C)n23)c1 | ? | -15%
O=C(c1cnccn1)N1CCC2(CC1)CCN(c1cccc(-c3ccccc3)c1)CC2 | ? | -2%
O=C(CCCn1c(=O)c2cccn2c2ccc(F)cc21)NCc1ccc(Cl)cc1 | 2% | 0%
CC(=O)O[C@H]1C(=O)[C@@]2(C)C([C@H](OC(=O)c3ccccc3)[C@]3(O)C[C@H](OC(=O)[C@H](O)[C@@H](NC(=O)c4ccccc4)c4ccccc4)C(C)=C1C3(C)C)[C@]1(OC(C)=O)CO[C@@H]1C[C@@H]2O (some centres not stated) | ? | -2%
Cn1c([N+](=O)[O-])cnc1CN1CCN(CCO)CC1 | 2% | -1%
O=C(c1cccc(F)c1)N1CCC2(CC1)CN(c1ccccn1)C2 | -10% | -9%
Cc1nc(NC(=O)c2ccccc2)sc1-c1csc(Nc2cccc(Cl)c2)n1 | 10µM* | 6%
O=C1CN(C(=O)COC(=O)CNC(=O)c2ccccc2)c2ccccc2N1 | 16µM* | ?
Cc1cc(N)c2cc(NC(=O)Nc3ccc4nc(C)cc(N)c4c3)ccc2n1 | -7% | -17%
CC(=O)c1cccc(NC(=O)C(OC(=O)c2cccc(S(=O)(=O)N(C)c3ccccc3)c2)c2ccccc2)c1 (configuration not stated) | 25µM* | -1%
Cc1ccc(NC(=O)Cn2nnc(-c3nc(-c4ccncc4)no3)c2N)c(C)c1 | 8% | -2%
SMILES | Cruzain noTriton | Cruzain Triton
COc1ccc(C(=O)/C=C/c2cn(CC(O)CN3CCc4ccccc43)c3ccccc23)cc1 (configuration not stated) | 6.3µM* | -3%
Cc1nnc(SCC(=O)N2CC(=O)Nc3ccccc32)n1C | -12% | 1%
CC1=CC(C)(C)NC(=S)N1c1ccc(C)cc1 | 1% | -2%
Cc1ccc(Cl)cc1N1CCN(C(c2cccnc2)c2nnnn2C2CCCCC2)CC1 (configuration not stated) | 11% | -6%
COc1ccc(/C=N\NC(=O)COc2ccc(C(C)(C)C)cc2)cc1Cn1nc(C)cc1C | 25µM* | 5%
Cc1cccc(OC(=O)CSc2nnc(-c3cccs3)o2)c1C | -6% | -3%
O=C(c1ccco1)N1CCN(c2c(-c3ccccc3)c3cc(Cl)ccc3[nH]c2=O)CC1 | ? | -3%
Fc1ccc(Nc2nc(N3CCOCC3)c3ccccc3n2)cc1 | 16µM* | ?
CCOC(=O)CC(=O)CSc1nc2ccccc2c(=O)n1CCc1ccc(S(N)(=O)=O)cc1 | -5% | -4%
COc1ccc(NC(=O)CN(c2ccc([N+](=O)[O-])cc2)S(=O)(=O)c2ccccc2)c(OC)c1 | -5% | -4%
COc1ccc(-c2cc(C(=O)Nc3sc4c(c3C#N)CCCC4)c3ccccc3n2)cc1 | 7.9µM* | -5%
C#CCn1cc(/C=N/NC(=O)c2cc3ccccc3o2)c2ccccc21 | -17% | -11%
CC(=O)c1ccc(OCC(=O)c2cc(C)n(-c3ccc4c(c3)OCO4)c2C)cc1 | -9% | -4%
CC(=O)c1ccc(NC(=O)CC2Oc3ccc(C)cc3NC2=O)cc1 (configuration not stated) | 10% | -1%
CC(C)C[C@@H](CC(=O)N[C@@H](CCC(=O)O)CC(=O)O)NC(=O)[C@@H]1CCCC[C@H]1NC(=O)C[C@H](CCCN)NC(=O)C[C@H](Cc1c[nH]c2ccccc12)NC(=O)[C@@H]1CCCC[C@H]1N | 19% | -2%
CCOC(=O)c1sc2ccccc2c1S(=O)(=O)N1CCN(c2cc(C)ccc2C)CC1 | 20µM* | -4%
Cc1ccc(-c2cn(-c3ccc(Cl)cc3)c(S(=O)(=O)CC(=O)Nc3ccccc3)n2)cc1 | 16µM* | -18%
C/C=C1/C(=O)C[C@H]2[C@@H]3CCC4=CC(=O)CC[C@]4(C)[C@H]3CC[C@]12C | 5% | -1%
CC(C)COC(=O)c1ccccc1C(=O)OCC(C)C | -1% | 1%
CCC(Sc1nc2ccncc2[nH]1)C(=O)Nc1cc(C)ccc1C (configuration not stated) | 0% | -5%
COc1ccc(CC(=O)NCCS(=O)(=O)N2CCN(c3ccccc3F)CC2)cc1OC | 1% | -1%
COc1ccc(-c2nn(-c3ccccc3)cc2/C=N/NC(=O)c2cccc(S(=O)(=O)Nc3ccccc3Cl)c2)cc1 | 7.9µM* | -6%
O=C(c1ccccc1)c1ccc2nc(-c3ccc(NC(=O)c4ccccc4Br)cc3)[nH]c2c1 | 3% | -3%
Fc1ccc(Cn2ccc(-c3cnc(-c4ccccc4)s3)n2)cc1 | 0% | 1%
CCOc1ccc(NC(c2ccc(Cl)cc2)c2nnc(-c3cccc(F)c3)o2)cc1 (configuration not stated) | 0% | -3%
SMILES | Cruzain noTriton | Cruzain Triton
Cc1ccc(C(=O)CSc2nnc3ccc4ccccc4n23)cc1 | -9% | -3%
O=[N+]([O-])c1cc(/C=N\Nc2nccs2)ccc1O | 32µM* | 18µM*
O=C(CC1SC(=NCCc2ccccc2)N(/N=C/c2cccs2)C1=O)Nc1ccc(Cl)cc1 (configuration not stated) | 13µM* | -6%
CCc1ccc(CCC(=O)Nc2sc3c(c2C#N)CCCC3)o1 | 25µM* | -1%
COc1cc(NC(=O)CC2C(=O)N(c3cccc(C)c3)C(=O)N2Cc2ccco2)cc(OC)c1 (configuration not stated) | 6% | -8%
COC(=O)c1ccccc1NC(=O)c1cc2sccc2n1C | -19% | -5%
CCOC(=O)Cn1c(=N)n(Cc2ccc(C(C)(C)C)cc2)c2ccccc21 | -1% | -3%
c1cc2c3c(cccc3c1)NC1(CCCCC1)N2 | 7.9µM* | 0%
